Compound activity as filed in PubChem.
The sample as a whole holds a higher share of hits than the screen did.
Marburg entry inh: inhibitors of Marburg virus binding or cell entry | Potency, µM (top dose mostly 37.8 µM), inactives show at the highest dose activity change, negative = inhibition, most hits filed as inhibitors | Marburg virus pseudotyped entry inhibition, cell reporter | AID 540276 | 300,000 compounds, 1.8% hits; calls by dose curve; tested in HEK293 cells; further: potency means the concentration at half of the fitted maximal effect; on the % scale 0 is the no-effect control and ±100 the full control effect
VACV Venus inh: vaccinia inhibition (Venus reporter). 330,000 compounds, 0.46% hits. Potency, µM (titrated, usually from 36.5 µM), inactives show top-dose activity change, negative = inhibition, usual class: inhibitors. Vaccinia virus Venus reporter expression, fluorescence. AID 720580; calls by dose curve; tested in A549 cells; further: potency means the concentration at half of the fitted maximal effect; on the % scale 0 is the no-effect control and ±100 the full control effect; nearly all actives have a fitted effect of over 30% in size
Vaccinia mCherry: vaccinia inhibition (mCherry reporter); Vaccinia virus mCherry reporter infection, fluorescence; Potency, µM (top dose mostly 36.5 µM), for inactives: top-dose activity change, negative = inhibition, hits mostly inhibitors; 310,000 compounds, 0.63% hits; AID 720579; calls by dose curve; tested in A549 cells; further: potency means the concentration at half of the fitted maximal effect; on the % scale 0 is the no-effect control and ±100 the full control effect; nearly all actives have a fitted effect of over 35% in size
Lassa entry inh: blocks Lassa virus binding to or entry into cells; Lassa virus pseudotype entry inhibition, cell reporter; 300,000 compounds, 1.2% hits; AID 540256; Potency, µM (titrated, usually from 37.9 µM), for inactives: at the top dose activity change, negative = inhibition, usual class: inhibitors; calls by dose curve; tested in HEK293 cells; further: potency means the concentration at half of the fitted maximal effect; on the % scale 0 is the no-effect control and ±100 the full control effect; nearly all actives have a fitted effect of over 50% in size
Cycloheximide cs: counter-screen for Shiga toxin inhibitors: cycloheximide protein synthesis inhibition | max response, % | 300,000 compounds, 12% hits | cell reporter, cycloheximide protein synthesis inhibition counterscreen; in the data active means max response mostly above about 13%, no sharp cut-off; inactive means mostly below about 14%; further: read at 38.3 µM for the half of the compounds with a filed dose; 0% is about no effect
Shiga inhibitor: Shiga toxin inhibition; Vero cells, Shiga toxin protein synthesis inhibition reporter; inhibition, % at 38.7 µM; 290,000 compounds, 9.2% hits; in the data active means inhibition mostly above about 28%, no sharp cut-off; inactive means mostly below about 43%; further: 0% is about no effect
* marks the source's active call; other numbers are inactive results; i = inactive; ? = inconclusive; · = not tested or not shown; + = active, no number; ! = not confirmed by another sample; [ ] = dose if it differs, or a comment.

SMILES	Marburg entry inh	VACV Venus inh	Vaccinia mCherry	Lassa entry inh	Cycloheximide cs	Shiga inhibitor
Cc1ccc(S/C=C\C(=O)c2ccccc2)cc1	?	-12%	-12%	-10%	44*	79*
CN(Cc1ccsc1)C(=O)CCc1nnc(Cc2c[nH]c3ccccc23)o1	?	-2%	-3%	-5%	-3	-7
c1ccc2oc(CCc3nc4ccccc4o3)nc2c1	?	-11%	-14%	-11%	15*	20
O=C(O)c1ccc(N=Cc2c(O)ccc3ccccc23)cc1	?	-18%	?	-3%[46.1 µM]	2	·
O=C(O)CSc1nc2ccccc2[nH]1	2%	·	·	-5%	1	-4
Cc1nc(CC(=O)Nc2nc(C(C)(C)C)cs2)cs1	?	·	·	?	17	88*
O=C(NC(=S)NC1CCSC1=O)c1cccs1 (stereo not given)	?	-7%	-10%	16%	7	8
COC(=O)c1nn(-c2ccc3c(c2)OCO3)cc1O	-12%	·	·	?	33*	61
COc1ccc(C2c3c(n(C)c4ccccc34)C(=O)N2CC(=O)Nc2cccc(Cl)c2)cc1 (stereo not given)	·	-7%	-12%	0%[46.1 µM]	·	·
O=C(Cc1cccs1)N/N=C/c1ccco1	13%	-12%	-12%	11%	-2	15
COc1ccc(NC(=O)c2ccccc2-c2ccc(C(F)(F)F)cc2)cc1S(=O)(=O)N1CCOCC1	-38%	?	?	?	-4	-2
O=C(N/N=C/C(Br)=C/c1ccccc1)c1ccncc1	·	·	·	·	38*	73*
CCOC(=O)c1ccc(-c2ccc(CO)o2)cc1	?	?	-14%	-8%	34*	84*
O=C(COc1cccc2c1CCN(Cc1ccc(Br)cc1)C2=O)NCc1ccco1	?	-14%	i	?	29*	65
COc1cccc2cc(C(=O)OCC(=O)N3CC(C)OC(C)C3)c(=O)oc12 (stereo not given)	?	1%	-14%	?	·	·
COc1cc(CNc2ccc3[nH]c(=O)[nH]c3c2)ccc1OCc1ccccc1	·	·	·	·	14	18
Cc1ccc(SCC(=O)NCc2ccccc2)cc1	·	·	·	·	21*	71*
CCN1CCN(Cc2ccc(NC(=O)c3ccc(C)c(NC(=O)c4cccc5[nH]ccc45)c3)cc2C(F)(F)F)CC1	·	?	-17%	·	53*	94*
Cc1c(/C=N/NC(=O)c2ccc3c(c2)OCO3)cnn1C	-6%	-2%	-3%	0%	11	31
COc1ccc(S(=O)(=O)NCC(=O)Nc2ccc3c(c2)OCCO3)cc1OC	-13%[46.1 µM]	-21%	i	-5%	2	-2
CCC(=O)Nc1ccc(CC)cc1-c1nc2ccccc2n(Cc2ccccc2)c1=O	-3%[46.1 µM]	-9%	-16%	4%[46.1 µM]	·	·
COc1cccc(CN2C(=O)NC(C)(C3CCN(Cc4cccc(O)c4)CC3)C2=O)c1OC (stereo not given)	·	-22%	-3%	·	·	·
COc1ccc(CNC(=O)CN(C)S(=O)(=O)c2ccc(Br)s2)cc1	6%[46.1 µM]	-7%	-4%	-9%	23*	25
CC1(C(=O)Nc2ccc3c(c2)OCCO3)CC1(Cl)Cl (stereo not given)	?	6%	i	-9%[46.1 µM]	23*	42*
C=C1CCC(O)C2(C)CCC3C(C)C(=O)OC3C12O (stereo not given)	4%[46.1 µM]	0%	i	-8%[46.1 µM]	-3	4
SMILES	Marburg entry inh	VACV Venus inh	Vaccinia mCherry	Lassa entry inh	Cycloheximide cs	Shiga inhibitor
CCOc1ccc(-c2cc(C(=O)N3CCCC3)c3ccccc3n2)cc1	?	-7%	-14%	5%	17	31
CC(C)(C)c1ccc(C(O)CCCN2CCC(C(O)(c3ccccc3)c3ccccc3)CC2)cc1 (stereo not given)	2.2µM*!	11µM*	13µM*	2.9µM*!	5	12
O=C(Nc1cnccn1)c1csc2ccccc12	13%	·	·	?	27*	111*
COCc1nnc(NC(=O)c2ccc(NC(=O)C(C)C)cc2)s1	8%	·	·	-7%	-3	47
C/C=C/C(=O)Nc1nnc(-c2ccccc2C)s1	·	-25%	-14%	·	6	4
O=C(NC1=NCCS1)c1cc(-c2cccc(Br)c2)nc2ccccc12	-27%	-28%	-7%	?	20*	22
Brc1ccc(-c2nnc(-c3ccc4c(c3)OCO4)o2)o1	-29%	·	·	-16%	35*	111*
CCS(=O)(=O)CCSc1nc2c(cc1C#N)CCCC2	22%	-19%	-23%	3%	12*	18
O=C(Nc1ccc(Cl)cc1)Nc1cccc(C(=O)O)c1	0.92µM*	-1%	-10%	0.33µM*	52*	110*
CN(C(=O)CSc1nc2ccc(NC(=O)c3cccs3)cc2s1)c1ccccc1	-25%[46.1 µM]	-12%	i	?	·	·
COc1cc(/C=N/NS(=O)(=O)c2ccccc2)ccc1OS(=O)(=O)c1ccc(C)cc1	?	1%	-12%	6%	-1	-11
CC(=O)[C@H]1CC[C@@H](c2ccccc2)N(S(=O)(=O)c2ccc(C)cc2)C1	·	-4%	-13%	·	·	·
CCc1nnc(NS(=O)(=O)c2ccc(Nc3ccc4nonc4c3[N+](=O)[O-])cc2)s1	0%[46.1 µM]	-1%	6%	2%	-3	-28
Clc1ccc(-c2ccc(CNCC3CCCO3)o2)cc1 (stereo not given)	?	-8%	-17%	?	35*	96*
Cc1ccc(Nc2nnns2)cc1	16%	-21%	·	-24%	6	-7
COC(=O)C1=NN(C(=O)c2ccc(Br)cc2)C(O)(C(C)(C)C)C1 (stereo not given)	16%[46.1 µM]	-15%	?	-1%	7	5
CN(C)C(=O)Oc1cccc(-c2cn3cc(Cl)ccc3n2)c1	-15%	-17%	-2%	-9%	43*	58*
CN1CCN2c3ccccc3CC3(C(=O)OC(C)(C)OC3=O)C2C1 (stereo not given)	·	5%	38%	·	·	·
O=C(CSc1nnc(-c2ccccc2Br)o1)N1CCOCC1	?	-20%	4%	?	51*	70*
O=C(NCCc1c[nH]c2ccccc12)OCCSS(=O)(=O)O	-23%[46.1 µM]	-7%	-14%	?	-1	-4
S=C(Nc1ccc(Cl)cc1)Nc1ccc2c(c1)OCCO2	·	·	·	·	39*	58*
O=C(O/N=C1/CCCc2occc21)c1ccc(Cl)cc1Cl	-5%[46.1 µM]	2%	-8%	12%[46.1 µM]	54*	86*
CC1CCC(NC(=O)c2[nH]c(C(F)(F)F)nc2-c2ccccc2)CC1 (stereo not given)	·	-13%	i	·	·	·
Cn1c(N)c(C(=O)N/N=C/c2ccccc2)sc1=S	?	-17%	?	-2%	-1	-4
CCN(CC)S(=O)(=O)c1ccc(N2CCOCC2)c(NS(=O)(=O)c2cc(C(C)(C)C)ccc2C)c1	?	?	-8%	8.9µM*	-2	-6
COc1ccc(CN2CCCC(n3cc(C(=O)NC4CCCC4)nn3)C2)c2ccccc12 (stereo not given)	·	-19%	i	·	·	·
CCOc1ccc(C(=O)N2CCc3ccccc32)cc1	·	·	·	·	44*	64*
